Many of the other results were omitted from the sample, so hits are more common in it than they were.
BLM helicase inh: Bloom syndrome helicase (human) inhibition; P54132; recombinant BLM DNA unwinding, fluorescence dequenching; Potency, µM (top dose mostly 56.1 µM), most hits filed as inhibitors; 0.2% of 350,000 active; AID 2528; further: nearly all actives have a fitted effect of over 35% in size
APE1 inh: inhibitors of human APE1 endonuclease | P27695 | recombinant APE1, TAMRA/BHQ-2 abasic DNA cleavage fluorescence | Potency, µM (top dose mostly 65.8 µM), usual class: inhibitors | 0.35% of 350,000 active; further: nearly all actives have a fitted effect of over 55% in size
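Quantitative HTS: incision of a TAMRA/BHQ-2 double-stranded substrate bearing a tetrahydrofuran abasic site by 0.75 nM APE1 raises fluorescence. Substrate 50 nM final, added after 15 min compound preincubation at room temperature; progress as third-minus-first kinetic read difference.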
RECQ1 inh-1: blocks DNA unwinding by human RECQ1; 0.54% of 240,000 active; P46063; Potency, µM (titrated, usually from 57.3 µM), most hits filed as inhibitors; RECQ1 DNA unwinding, red fluorescence kinetic read; further: nearly all actives have a fitted effect of over 30% in size
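50 nM RECQ1T1 preincubated 15 min with compound in Tris pH 8.0 buffer with MgCl2, DTT, Tween-20 and 2.5 ug/ml poly(dI-dC); started with 200 nM TAMRA/BHQ-2 forked duplex and 2 mM ATP. Unwinding read as fluorescence (525/598 nm), two reads 2 h apart.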
L3MBTL1 block: blocks human L3MBTL1. Q9Y468. AlphaScreen L3MBTL1–H3K9me1 peptide binding. Potency, µM (doses to about 57.1 µM), usual class: inhibitors. 0.66% of 230,000 active. AID 485360; further: nearly all actives have a fitted effect of over 60% in size
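AlphaScreen assay: L3MBTL1 (50 nM final) was preincubated 30 min at room temperature with biotinylated H3(1-15)K9me1 peptide (75 nM final), then 30 min with library compounds; streptavidin donor and nickel chelate acceptor beads (10 ug/mL final) added, 30 min dark.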
GoLoco inh red: inhibitors of human Gai1-RGS12 GoLoco interaction (red fluorophore); P63096; Gai1:RGS12 GoLoco peptide FP, rhodamine, 10 min; Potency, µM (top dose mostly 61.6 µM), actives largely listed as inhibitors; 0.44% of 230,000 active; active means well fitted inhibition curve with a large enough effect, not every such curve was filed as active; inactive means no such curve, though single readings can be large or run the other way; further: nearly all actives have a fitted effect of over 30% in size
JMJD2E inh: blocks human JMJD2E demethylase activity | B2RXH2 | JMJD2E catalytic domain, FDH-coupled NADH fluorescence (FDH is formaldehyde dehydrogenase) | Potency, µM (titrated, usually from 57.1 µM), hits mostly inhibitors | 1.6% of 230,000 active | AID 2147; active means well fitted inhibition curve with a large enough effect, not every such curve was filed as active; inconclusive means small, poorly fitted or top-dose-only effect, or another doubt; inactive means no such curve, though single readings can be large or run the other way; further: nearly all actives have a fitted effect of over 50% in size
Target sequence (B2RXH2 1-337 limits assumed): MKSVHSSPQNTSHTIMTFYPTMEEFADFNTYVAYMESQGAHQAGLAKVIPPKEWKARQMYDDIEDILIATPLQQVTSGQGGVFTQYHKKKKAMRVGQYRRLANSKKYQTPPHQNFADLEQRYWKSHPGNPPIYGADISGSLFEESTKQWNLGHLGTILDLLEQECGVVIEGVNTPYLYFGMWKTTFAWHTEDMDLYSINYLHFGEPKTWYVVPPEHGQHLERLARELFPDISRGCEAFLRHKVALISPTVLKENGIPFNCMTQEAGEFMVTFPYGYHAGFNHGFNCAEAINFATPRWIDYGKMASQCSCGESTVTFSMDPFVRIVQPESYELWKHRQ
RECQ1 inh conf: confirmation of human RECQ1 helicase inhibitors; shares compounds with RECQ1 inh-1; RECQ1 helicase DNA unwinding, fluorescence; Potency, µM (series often up to 229 µM), most hits filed as inhibitors; 28% of 610 active; AID 2708; further: nearly all actives have a fitted effect of over 45% in size
RECQ1 inh-2: RECQ1 helicase inhibition confirmed, round 2; 15% of 1,100 active; Potency, µM (series often up to 119 µM), actives largely listed as inhibitors; shares compounds with RECQ1 inh-1; AID 504841; recombinant RECQ1 DNA unwinding, red fluorescence; further: nearly all actives have a fitted effect of over 50% in size
Hits are given with their value; . = inactive; ? = inconclusive; / = no result given; [ ] = another dose, or the depositor's remark. Unless noted, the call rests on the fitted dose curve; in most records, active means well fitted curve in the direction sought with a large enough effect; inconclusive means small, poorly fitted or top-dose-only effect, or another doubt; inactive means no such curve, though single readings can be large; an effect the other way counts as inactive or inconclusive.

SMILES | BLM helicase inh | APE1 inh | RECQ1 inh-1 | L3MBTL1 block | GoLoco inh red | JMJD2E inh | RECQ1 inh-2 | others
COC/C=C/C1=CC2=CC(=O)C(C)(OC(=O)c3cnc4ccccc4n3)C(=O)C2=CN1CCc1ccccn1 (stereo not drawn) | .[12.4 µM] | .[12.4 µM] | .[11.5 µM] | / | .[14.2 µM] | .[11.4 µM] | /
Cc1ccc(NC(=O)COC(=O)CNC(=O)c2cccc([N+](=O)[O-])c2)cc1S(=O)(=O)N1CCCCCC1 | . | ? | 32µM | . | . | . | .
COc1ccc(-c2noc(-c3nnn(-c4ccc(C(C)C)cc4)c3C)n2)cc1OC | . | / | / | / | / | / | /
CCOC(=O)c1c(C)[nH]c(CCC(=O)Nc2ccc(C)c(F)c2)c1C | . | / | / | / | / | / | /
Nc1nnc(-c2ccc3ccccc3c2)o1 | / | . | / | / | / | / | /
COc1cc(NS(=O)(=O)c2ccc(C)cc2)c2ncccc2c1 | . | . | . | . | . | . | /
CCN(c1ccccc1)S(=O)(=O)c1nnc(NC(=O)C2CCCCC2)s1 | . | / | / | / | / | / | /
Cc1[nH][nH]c(=O)c1C(c1ccc(-c2ccc(C(=O)O)cc2)o1)c1c(C)[nH][nH]c1=O | . | ? | 11µM | ? | . | ? | . | RECQ1 inh conf=.
CS(=O)(=O)N1CCC2(CC1)CN(c1ccc(-c3ccccc3)cc1)C2 | . | . | . | / | . | / | /
CCNC(=S)NNC(=O)c1nn(C)c(C)c1Cl | . | . | . | . | . | . | /
COc1cccc(Cn2c(=O)c(-c3ccc(F)cc3)nc3cnc(N4CCNCC4)nc32)c1 | . | . | . | / | . | / | /
CC(=O)OC1CCC2(C)C(COc3ccc4ccc(=O)oc4c3)C(C)(O)CCC2C1(C)C (stereo not drawn) | . | . | ? | . | . | ? | .
N#CC1=C(N)n2c(s/c(=C\c3ccco3)c2=O)=C(C#N)C1c1ccco1 (stereo not drawn) | . | 7.1µM | 8.9µM | 25µM | . | ? | .
Fc1ccc2cc(-c3ccccc3)ncc2c1 | / | . | / | . | / | / | /
CS(=O)(=O)C1=NSC2=NC(=O)/C(=C\c3ccc(-c4ccccc4)o3)C(=N)N21 | . | . | ? | . | . | . | /
Cc1ccc(OCC(=O)Nc2ccccc2OCc2cc(=O)n3ccccc3n2)cc1C | . | / | / | / | / | / | /
COc1ccc(/C=C2\SC(=O)N(CC(=O)NNC(=O)c3ccccc3O)C2=O)cc1 | . | . | 2.8µM | . | . | ? | ?
O=C1C(Cl)=C(NCCN2CCOCC2)C(=O)c2ccccc21 | . | . | / | / | / | / | /
COc1cc(NS(=O)(=O)c2cccc([N+](=O)[O-])c2)c2ncccc2c1 | . | . | . | / | / | / | /
COc1ccccc1/C=C/C(=O)Nc1nc2n(n1)C(c1ccc(F)cc1)C=C(c1ccccc1)N2 (stereo not drawn) | . | / | / | / | / | / | /
CN(C)c1ccc(/C=C2\SC(=O)N(CCc3nnc(N)s3)C2=O)cc1 | . | . | ? | / | . | . | ?
COC(=O)[C@H](COC(C)(C)C)NC(=O)O[C@H]1C(=O)c2cc(OC)ccc2O[C@@H]1c1ccc(OC)c(Br)c1 | . | . | . | / | . | ? | /
COc1ccc(-c2nc3cnc(N4CCNCC4)nc3n(Cc3cccc(OC)c3)c2=O)cc1 | ? | ? | ? | / | . | / | ?
COc1cc(/C=C/C(=O)Nc2nc3ccc(S(=O)(=O)N(C)C)cc3s2)cc(OC)c1OC | 5µM | . | 6.3µM | . | . | ? | 2.2µM
O=C(NC1=C(Nc2ccc(Cl)cc2)C(=O)c2ccccc2C1=O)c1ccccc1 | . | . | . | . | . | ? | /
O=C(O)CC(CCc1ccccc1)OC1OC(CO)C(O)C(O)C1O (stereo not drawn) | . | 0.35µM | 3.5µM | / | . | 25µM | / | RECQ1 inh conf=.
CCOc1c(Cl)cc(CNc2ccc(S(N)(=O)=O)cc2)cc1OC | . | . | . | . | . | . | /

High-throughput results from PubChem.
